Compound activity: PubChem, several laboratories
Only some compounds are listed: those with a hit (about 1.9% of all), similar ones and a draw of the others.
IEC-6 cytotox = cytotoxicity in IEC-6 intestinal epithelial cells, primary screen, cytotoxicity control for KLF5 inhibitor project, cell-based, luminescence; IEC-6 cytotoxicity, luminescence viability; inhibition, % at 5 µM; 0.78% of 290,000 active; in the data active = inhibition above about 22%
Ba/F3 V617F tox = reduced viability of JAK2V617F-dependent Ba/F3 cells, primary screen, JAK2V617F inhibitor project, cell-based, Ba/F3 EpoR-JAK2V617F, luminescence; AID 1446, 2008; ATP luminescence; 1.1% of 220,000 active; inhibition, % at 5.6 µM;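 active = inhibition above the campaign mean plus 3 SD over all tested compounds, cut at about 24% in these data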;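 also: cytokine-independent growth of Ba/F3 cells driven by EpoR plus mutant JAK2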
KLF5 inhibitor = KLF5 expression inhibitors, primary screen, DLD-1 cells, luminescence | inhibition, % at 5 µM | DLD-1 KLF5 promoter-luciferase reporter | 0.23% of 290,000 active;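 active = inhibition above a per-plate limit of that plate's mean compound inhibition plus 3 SD, cut at about 60% in these data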;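 also: higher means less KLF5 promoter-driven luciferase light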
APP transl inh = inhibitors of APP translation via 5'UTR reporter, primary screen, APP 5'UTR luciferase, SH-SY5Y cells; inhibition, % at 2 µM; 0.82% of 190,000 active; SH-SY5Y APP 5'UTR-luciferase reporter, luminescence; AID 1285, 2008;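 active = inhibition above a set limit, derived from the sample mean plus 3 SD, cut at about 45% in these data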
BaF3 tox = parental Ba/F3 cell viability inhibition, counter-screen for JAK2V617F inhibitor project, murine pro-B, CellTiter-Glo luminescence | inhibition, % at 5.6 µM | CellTiter-Glo ATP luminescence | 1.1% of 220,000 active;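 active = inhibition above a per-campaign cutoff, the mean inhibition of all tested compounds plus 3 SD, cut at about 27% in these data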
Each line names hits and unclear results; the compound was inactive in the other large screens.

CCCCN1C2=NCCCN2c2ccccc21	none
C=CCn1c(C)c(/C=C/c2cc[n+](C)cc2)c2ccccc21	none (no result: Ba/F3 V617F tox, APP transl inh, BaF3 tox)
CC(=O)Nc1cccc(OCC(=O)NC(C)C(C)C)c1 (centres undefined)	APP transl inh 69
Cc1noc(C)c1COc1ccc(CC(=O)NCc2ccccc2)cc1	IEC-6 cytotox 79, Ba/F3 V617F tox 72, APP transl inh 86, BaF3 tox 73
O=C(Cc1ccccc1)Nc1nnc(-c2ccco2)o1	none
O=C(CNC(=O)c1cccc(F)c1)N/N=C/c1cc(Br)ccc1OC(=O)/C=C/c1ccco1	APP transl inh 52
Cc1cc(=O)[nH]c(SCC(=O)N2CCCc3ccccc32)n1	APP transl inh 65
COc1cc2c(cc1NC(=O)COc1ccc3ccccc3c1)oc1ccccc12	APP transl inh 45.6
Cn1ncc(Br)c1C(=O)Nc1c(F)c(F)cc(F)c1F	none
COc1ccccc1C(=O)Nc1ccc2c(c1)nc(CCNC(C)=O)n2C	none
Cc1nc2ccccc2c(=O)n1/N=C/c1ccccc1	none
Cc1cc(C)c2nc(/N=C(\N)NC(=O)Nc3ccccc3)nc(C)c2c1	Ba/F3 V617F tox 69, BaF3 tox 66
CC(NC(=O)Cn1c(NCCO)nc2ccccc21)C1CC2CCC1C2 (centres undefined)	none
Cc1cccc(Cc2nnc(CCC(=O)N(CC3CC3)CC3CCCO3)o2)c1 (centres undefined)	none
Cn1c(=O)oc2cc(S(=O)(=O)N3CCc4ccccc43)ccc21	none (no result: APP transl inh)
N#Cc1c(-c2ccc(Cl)cc2)c2c([nH]c1=O)-c1ccccc1OC2	BaF3 tox 51 (no result: APP transl inh)
CN1/C(=C\C=N\NC(=O)c2ccccc2Br)C(C)(C)c2ccccc21	Ba/F3 V617F tox 54, BaF3 tox 62
CCN(c1ccccc1)S(=O)(=O)c1ccc(OC)c(NC(=O)CNC)c1	BaF3 tox 30
CCOC(=O)C1=C(CNC(C)(C)CC(C)(C)C)NC(=O)NC1c1cccc([N+](=O)[O-])c1 (centres undefined)	none
COC(=O)C1=C(C)NC(C)=C(C(=O)OC)C1c1ccccc1OCc1c(C)no[n+]1[O-]	Ba/F3 V617F tox 32, BaF3 tox 35
Cc1cccc(NC(=S)N=Nc2c(O)n(C)c3ccc(S(=O)(=O)N4CCOCC4)cc23)c1	APP transl inh 66
C=CCNC(=O)[C@@H]1CSC2c3ccc(OC)c(OC)c3C(=O)N21 (some centres undefined)	none (no result: Ba/F3 V617F tox, APP transl inh, BaF3 tox)
CCCOc1ccc(N2CC(C(=O)Nc3ncccc3C)CC2=O)cc1 (centres undefined)	none
CCc1nnc(N/N=C/c2cccs2)n1N	IEC-6 cytotox 94.4
COc1ccc(CCNC(=O)CSc2nnnn2-c2ccccc2)cc1	APP transl inh 47.6
O=C(COc1ccc(Cl)cc1)NCCc1ccccn1	none
CCSc1nsc(NC(=O)Nc2ccccc2F)n1	none (no result: Ba/F3 V617F tox, APP transl inh, BaF3 tox)
COc1ccc(OC)c(N2C(N)=NC(N)=NC23CCCC3)c1	none
Cc1ccnc(N2C(=O)c3cccc4c([N+](=O)[O-])ccc(c34)C2=O)c1	BaF3 tox 36
Cc1ccc(OCCSc2ncnc3nc[nH]c23)cc1	none
O=C1CS/C(=N\c2ccccn2)N1C1CCCCC1	BaF3 tox 96
C(#Cc1ccccc1)C[N+]1(CC#Cc2ccccc2)CCCCC1	Ba/F3 V617F tox 86.5, BaF3 tox 69.4
Brc1ccc(-c2csc(-c3c[nH]c4ccccc34)n2)cc1	none
CCC(C)n1cnc2c(=O)oc3ccccc3c21 (centres undefined)	APP transl inh 88
CC(=O)c1c(OC(=O)c2cccc(Cl)c2)c2ccccc2n1C	none (no result: APP transl inh)
O=C(/C=C/c1cccc(OCc2ccccc2)c1)c1cccnc1	APP transl inh 87
O=C(CSc1nnc2ccccn12)NNC(=O)c1ccc([N+](=O)[O-])cc1	none (no result: APP transl inh)
OCCN1CCN(C(c2cccs2)c2ccc3cccnc3c2O)CC1 (centres undefined)	IEC-6 cytotox 50, Ba/F3 V617F tox 100, KLF5 inhibitor 83, BaF3 tox 86
CC(=O)Nc1ccc(C2=NN(Cc3nnc(-c4ccccc4)o3)C(=O)SC2)cc1	none
CCCCOc1ccc(C(=O)OCC(=O)Nc2cc(C)c(C)cc2[N+](=O)[O-])cc1	none
CCOC(=O)Nc1cc2c(C)cc(=O)oc2cc1C	none
CCn1c(SCC(=O)NCC2CCCO2)nnc1-c1ccc(Cl)cc1 (centres undefined)	none
NC1=NC(=O)/C(=C\c2ccc(-c3ccc(Cl)cc3)o2)S1	none (no result: Ba/F3 V617F tox, APP transl inh, BaF3 tox)
Cc1nc2ccccc2c(=O)n1/N=C/c1cccs1	APP transl inh 53
